The values that follow come from PubChem BioAssay (NCI).

Common to all, as to experiment: NCI-60 one-dose screen, 48 h (100 = growth as untreated, 0 = no growth, -100 = all killed)
For one assay, the system named is DU-145 prostate. Conditions: 10 µM unless noted.
The next assay deals with K-562 leukemia. The note with it: 10 µM unless noted.
Another assay concerns MALME-3M melanoma. The note with it: 10 µM unless noted.
The subject of a further assay is MDA-MB-231 breast. Conditions: 10 µM unless noted.
The test system of the next assay is RXF 393 renal. The note with it: 10 µM unless noted.
In the next assay the test system is SF-268 CNS. Conditions: 10 µM unless noted.
For another assay, the system named is SF-295 CNS. Conditions: 10 µM unless noted.
For a further assay, the system named is SF-539 CNS. The note with it: 10 µM unless noted.
Another assay relates to UACC-257 melanoma. Conditions: 10 µM.
The subject of the next assay is M14 melanoma. The note with it: 10 µM unless noted.

The panel holds about 83,000 compounds, 20% with a hit somewhere; the sample as a whole holds those more often.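 96-well plates, one dose, 48 hours. Percent growth reported; active if below 10.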 Values without a mark were called inactive. The source made the active and inactive calls.

Consider `Oc1ccc(CSc2nnc(-c3ccc(Br)cc3)o2)c2cccnc12`, for which the growth was 40.2% in the assay on DU-145 prostate; 15.2% in the assay with K-562 leukemia; 58.5% in the assay on MALME-3M melanoma; 51.4% with MDA-MB-231 breast; 60.9% with RXF 393 renal; 31.3% in the assay on SF-268 CNS. Also, the growth with SF-295 CNS is 11.3%; with SF-539 CNS it was 28.4%; in the assay on UACC-257 melanoma it was 29.7%; with M14 melanoma, 31.5%.
As to `COc1ccc(-c2ccnc3c(C#N)c(Nc4ccccc4)nn23)cc1OC`, the growth in the assay with DU-145 prostate was 93.9%; in the assay on K-562 leukemia it was 93.6%; in the assay on MALME-3M melanoma, 110%; with MDA-MB-231 breast, 64.2%; in the assay on RXF 393 renal, 15.8%; with SF-268 CNS it was 86.4%. In addition, the growth with SF-295 CNS is 93.2%; in the assay on SF-539 CNS, 78.8%; in the assay with UACC-257 melanoma it was 104%; in the assay with M14 melanoma it was 117%.
With `CC(C)=CCc1c2c(c(O)c3c1O[C@]14C(=C[C@@H]5C[C@H]1C(C)(C)O[C@@]4(C/C=C(/C)C(=O)O)C5=O)C3=O)CC(O)C(C)(C)O2` (stereo not given in full), the growth is -78.2% (active) in the assay on DU-145 prostate; 5.83% (active) with K-562 leukemia; -38.5% (active) in the assay with MALME-3M melanoma; 0.342% (active) in the assay with MDA-MB-231 breast; -77.4% (active) in the assay with RXF 393 renal; -40.7% (active) in the assay with SF-268 CNS. Also, the growth with SF-295 CNS was -48.5% (active); in the assay with SF-539 CNS it was -37.2% (active); in the assay with UACC-257 melanoma it was -32.5% (active); in the assay on M14 melanoma, -24.8% (active).
Regarding `O=C1/C(=C/c2ccccc2[N+](=O)[O-])Oc2ccc(O)cc21`, the growth is 29.8% with DU-145 prostate; 4.21% (active) with K-562 leukemia; 47.8% in the assay on MALME-3M melanoma; 30.2% in the assay with MDA-MB-231 breast; 12.3% with RXF 393 renal; 78.5% in the assay on SF-268 CNS. For the same compound, the growth is 88.9% in the assay on SF-295 CNS, 15.2% in the assay on SF-539 CNS, 60.3% in the assay on UACC-257 melanoma and 54.9% in the assay with M14 melanoma.
Consider `COc1cc(C2CC(c3ccc(Nc4nc(NCCO)nc(Nc5ccc(Cl)cc5)n4)cc3)=Nc3c(N)nc(N)nc3N2)cc(OC)c1OC` (stereo not given), for which the growth in the assay with DU-145 prostate was 65.7%; in the assay on K-562 leukemia it was 16.4%; with MALME-3M melanoma, 85.7%; in the assay with MDA-MB-231 breast, 60.6%; in the assay with RXF 393 renal, 45%; in the assay on SF-268 CNS, 63%. The growth with SF-295 CNS is 77.6%; with SF-539 CNS, 80.1%; in the assay on UACC-257 melanoma, 92.1%; with M14 melanoma, 81.2%.
Regarding `CC(=O)c1ccc(NC(=O)COc2ccc(C3SCC(=O)N3c3ccc(Br)cc3)cc2)cc1` (stereo not given), the growth in the assay on DU-145 prostate was 104%; in the assay with K-562 leukemia, 90.8%; in the assay on MALME-3M melanoma, 107%; with MDA-MB-231 breast, 90.6%; in the assay on RXF 393 renal, 99.3%; in the assay with SF-268 CNS, 103%. For the same compound, the growth in the assay on SF-295 CNS was 98%; in the assay with SF-539 CNS, 99.2%; in the assay on UACC-257 melanoma, 102%; in the assay with M14 melanoma, 99.9%.
Take `NC(=O)N1N=C(c2cc3ccccc3oc2=O)CC1c1cn(-c2ccccc2)nc1-c1ccc(Cl)cc1` (stereo not given): the growth was 56.6% with DU-145 prostate; 27.4% in the assay with K-562 leukemia; 69.6% in the assay with MALME-3M melanoma; 54.3% in the assay on MDA-MB-231 breast; 88.2% with RXF 393 renal; 54.5% with SF-268 CNS. Also, the growth is 19.6% in the assay on SF-295 CNS, 42.8% in the assay on SF-539 CNS, 59.5% in the assay on UACC-257 melanoma and 43.9% in the assay with M14 melanoma.
With `C/C=C/C=C1\C[C@H]2CO[C@H](O2)C1=O`, the growth in the assay on DU-145 prostate is 106%; in the assay with K-562 leukemia, 56.8%; with MALME-3M melanoma it was 102%; in the assay with MDA-MB-231 breast, 105%; with RXF 393 renal, 104%; in the assay on SF-268 CNS, 105%. Moreover, the growth in the assay with SF-295 CNS is 106%; in the assay on SF-539 CNS, 102%; with UACC-257 melanoma it was 90.8%; in the assay on M14 melanoma, 85.4%.
`C=C(C)[C@@H]1CC[C@]2(C)[C@H](CC=C3[C@@H]4CC(C)(C)CC[C@]4(C(=O)NCC#CCN4CCN(C)CC4)CC[C@]32C)[C@@]1(C)CCC#N`: the growth in the assay on DU-145 prostate was 63.4%; in the assay on K-562 leukemia, -7.15% (active); with MALME-3M melanoma, 34.6%; in the assay with MDA-MB-231 breast it was 47.8%; in the assay with RXF 393 renal, 53.7%; with SF-268 CNS, 65.4%. For the same compound, the growth is 70.5% in the assay with SF-295 CNS, 87.7% in the assay with SF-539 CNS, 91.3% in the assay on UACC-257 melanoma and -63.7% (active) with M14 melanoma.
For `CCN1C(=O)N(CC)C2SC(N/N=C/C=C/c3ccccc3OC)=NC21` (stereo not given), the growth in the assay with DU-145 prostate is 12.9%; in the assay on K-562 leukemia, 18.3%; in the assay with MALME-3M melanoma, 50.4%; in the assay with MDA-MB-231 breast it was 26.5%; in the assay with RXF 393 renal, 20.5%; with SF-268 CNS, 50.9%. For the same compound, the growth is 5.32% (active) in the assay on SF-295 CNS, -10.6% (active) in the assay with SF-539 CNS, 73.5% with UACC-257 melanoma and 0.965% (active) with M14 melanoma.
As to `Fc1ccccc1/C=C(/C1=NCCN1)n1cnc2ccccc21`, the growth with DU-145 prostate was 97.2%; in the assay with K-562 leukemia it was 94.1%; in the assay with MALME-3M melanoma, 91%; with MDA-MB-231 breast, 93.4%; in the assay with RXF 393 renal, 84.1%; in the assay on SF-268 CNS, 90.9%. Also, the growth in the assay with SF-295 CNS is 100%; in the assay with SF-539 CNS it was 95.6%; in the assay on UACC-257 melanoma, 96.9%; in the assay on M14 melanoma, 95.1%.
Consider `O=C1CSC(=O)N1Cc1cc2ccccc2nc1Cl`, for which the growth is 104% in the assay on DU-145 prostate; 99.8% with K-562 leukemia; 94.2% in the assay with MALME-3M melanoma; 103% with MDA-MB-231 breast; 96% with RXF 393 renal; 99.1% in the assay on SF-268 CNS. For the same compound, the growth was 101% with SF-295 CNS, 108% in the assay with SF-539 CNS, 103% in the assay with UACC-257 melanoma and 103% in the assay on M14 melanoma.
Take `CCCCCCNC(=O)Oc1ccc(/C(=C(/C)c2ccc(OC)cc2)c2ccc(OCCN3CCCC3)cc2)cc1`: the growth in the assay with DU-145 prostate was 91.6%; in the assay with K-562 leukemia, 6.93% (active); in the assay with MALME-3M melanoma, -13.6% (active); with MDA-MB-231 breast it was 65.7%; in the assay with RXF 393 renal it was 61.9%; with SF-268 CNS it was 83.6%. The growth with SF-295 CNS was 46.8%; in the assay with SF-539 CNS it was 37.7%; in the assay on UACC-257 melanoma it was 2.85% (active); with M14 melanoma, -35.5% (active).
For `COc1ccc(-c2nnc(/N=C3/C(=O)Nc4ccc(Br)cc43)o2)cc1`, the growth in the assay on DU-145 prostate was 101%; in the assay with K-562 leukemia, 93.1%; in the assay with MALME-3M melanoma, 98.4%; in the assay with MDA-MB-231 breast, 108%; in the assay with RXF 393 renal, 112%; in the assay with SF-268 CNS, 99.3%. The growth in the assay on SF-295 CNS was 99.2%; with SF-539 CNS it was 97.9%; in the assay with UACC-257 melanoma, 106%; in the assay on M14 melanoma it was 101%.
